The values that follow come from article PMC11062922 (Nature Chemical Biology, 2023).

Structures are written as SMILES. Read-outs that look alike come from different tables or passages of the source.

Common to all, as to design: species or system human, MV4-11 + K-562 + COLO205 + SK-N-BE2 + OVCAR-8
One experiment deals with ADCK3. The conditions noted are these: read-out: apparent Kd, n = 1.
In the next experiment the test system is AKT2. The conditions noted are these: read-out: apparent Kd; compound concentrations:100 nM and 1000 nM (sheet 'Samples'); n = 1.
Another experiment has as its system CDK17. The conditions noted are these: read-out: apparent Kd; compound concentrations:100 nM and 1000 nM (sheet 'Samples'); n = 1.
In the next experiment the test system is CIT. The conditions noted are these: read-out: apparent Kd; compound concentrations:100 nM and 1000 nM (sheet 'Samples'); n = 1.
The next experiment concerns DCTPP1. The conditions noted are these: read-out: apparent Kd; compound concentrations:100 nM and 1000 nM (sheet 'Samples'); n = 1.
Another experiment has as its system EPHA1. The conditions noted are these: read-out: apparent Kd; compound concentrations:100 nM and 1000 nM (sheet 'Samples'); n = 1.
In a further experiment the test system is EPHB6. The settings on record: read-out: apparent Kd; compound concentrations:100 nM and 1000 nM (sheet 'Samples'); n = 1.
For the next experiment, the system named is ERBB3. The settings on record: read-out: apparent Kd; compound concentrations:100 nM and 1000 nM (sheet 'Samples'); n = 1.
A further experiment has as its system ERN2. The settings on record: read-out: apparent Kd; compound concentrations:100 nM and 1000 nM (sheet 'Samples'); n = 1.
For a further experiment, the system named is IGF1R. The conditions noted are these: read-out: apparent Kd; compound concentrations:100 nM and 1000 nM (sheet 'Samples'); n = 1.
The next experiment has as its system JAK2. The settings on record: read-out: apparent Kd; compound concentrations:100 nM and 1000 nM (sheet 'Samples'); n = 1.
In a further experiment the test system is MELK. The settings on record: read-out: apparent Kd; compound concentrations:100 nM and 1000 nM (sheet 'Samples'); n = 1.
The next experiment deals with PDGFRB. The settings on record: read-out: apparent Kd; compound concentrations:100 nM and 1000 nM (sheet 'Samples'); n = 1.
For another experiment, the system named is PYGL. The conditions noted are these: read-out: apparent Kd; compound concentrations:100 nM and 1000 nM (sheet 'Samples'); n = 1.
The next experiment deals with RIOK2. The settings on record: read-out: apparent Kd; compound concentrations:100 nM and 1000 nM (sheet 'Samples'); n = 1.
The next experiment concerns TTN. The conditions noted are these: read-out: apparent Kd; compound concentrations:100 nM and 1000 nM (sheet 'Samples'); n = 1.
The test system of a further experiment is PI4KA. The conditions noted are these: read-out: apparent Kd; compound concentrations: 100 nM and 1000 nM (sheet 'Samples'), CATDS: 8.9803456150084393E-2; n = 1.
The subject of another experiment is PIK3CA. The conditions noted are these: read-out: apparent Kd; compound concentrations: 100 nM and 1000 nM (sheet 'Samples'), CATDS: 0.36477997446567001; n = 1.
The subject of the next experiment is PIK3CB. The conditions noted are these: read-out: apparent Kd; compound concentrations: 100 nM and 1000 nM (sheet 'Samples'), CATDS: 0.118363122139114; n = 1.
The test system of another experiment is PIK3CD. The settings on record: read-out: apparent Kd, n = 1.
A further experiment concerns PIK3CG. The conditions noted are these: read-out: apparent Kd; compound concentrations: 100 nM and 1000 nM (sheet 'Samples'), CATDS: 0.133003472389642; n = 1.
The next experiment relates to PRKDC. The conditions noted are these: read-out: apparent Kd; compound concentrations: 100 nM and 1000 nM (sheet 'Samples'), CATDS: 9.9642367307020793E-2; n = 1.
The test system of the next experiment is SRRT. The settings on record: read-out: apparent Kd; compound concentrations: 100 nM and 1000 nM (sheet 'Samples'), CATDS: 7.4591136223679494E-2; n = 1.
For a further experiment, the system named is TOP2B. The conditions noted are these: read-out: apparent Kd; compound concentrations: 100 nM and 1000 nM (sheet 'Samples'), CATDS: 7.4747311850649895E-2; n = 1.
In a further experiment the test system is ADCK1. The settings on record: read-out: apparent Kd; compound concentrations:100 nM and 1000 nM (sheet 'Samples'); n = 1.
For the next experiment, the system named is CSNK1D. The settings on record: read-out: apparent Kd; compound concentrations:100 nM and 1000 nM (sheet 'Samples'); n = 1.
The test system of another experiment is CSNK1E. The conditions noted are these: read-out: apparent Kd; compound concentrations:100 nM and 1000 nM (sheet 'Samples'); n = 1.
The subject of the next experiment is T1, DJA1.
T1 construct: gene DNAJA1
The conditions noted are these: read-out: apparent Kd; compound concentrations:100 nM and 1000 nM (sheet 'Samples'); n = 1.

In the next experiment the test system is GAK. The conditions noted are these: read-out: apparent Kd; compound concentrations:100 nM and 1000 nM (sheet 'Samples'); n = 1.
The subject of a further experiment is IARS. The conditions noted are these: read-out: apparent Kd; compound concentrations:100 nM and 1000 nM (sheet 'Samples'); n = 1.
A further experiment has as its system PRKACB. The conditions noted are these: read-out: apparent Kd; compound concentrations:100 nM and 1000 nM (sheet 'Samples'); n = 1.
Another experiment relates to PRKCD. The conditions noted are these: read-out: apparent Kd; compound concentrations:100 nM and 1000 nM (sheet 'Samples'); n = 1.
The subject of the next experiment is PRKCQ. The settings on record: read-out: apparent Kd; compound concentrations:100 nM and 1000 nM (sheet 'Samples'); n = 1.
The next experiment relates to PRKD2. The conditions noted are these: read-out: apparent Kd; compound concentrations:100 nM and 1000 nM (sheet 'Samples'); n = 1.
In another experiment the test system is PRKD3. The settings on record: read-out: apparent Kd; compound concentrations:100 nM and 1000 nM (sheet 'Samples'); n = 1.
The test system of the next experiment is TNIK. The settings on record: read-out: apparent Kd; compound concentrations:100 nM and 1000 nM (sheet 'Samples'); n = 1.
The next experiment deals with ADRBK1. The conditions noted are these: read-out: apparent Kd; compound concentrations:100 nM and 1000 nM (sheet 'Samples'); n = 1.
Another experiment has as its system MAPK11. The settings on record: read-out: apparent Kd; compound concentrations:100 nM and 1000 nM (sheet 'Samples'); n = 1.
The next experiment relates to MAPKAPK2. The settings on record: read-out: apparent Kd; compound concentrations:100 nM and 1000 nM (sheet 'Samples'); n = 1.
A further experiment relates to AKT3. The conditions noted are these: read-out: apparent Kd; compound concentrations: 100 nM and 1000 nM (sheet 'Samples'), CATDS: 0.236310491034597; n = 1.
The next experiment relates to CDK13. The conditions noted are these: read-out: apparent Kd; compound concentrations: 100 nM and 1000 nM (sheet 'Samples'), CATDS: 0.20413342280503199; n = 1.
The test system of the next experiment is NQO1. The conditions noted are these: read-out: apparent Kd; compound concentrations: 100 nM and 1000 nM (sheet 'Samples'), CATDS: 0.22110563940730901; n = 1.
A further experiment has as its system AKT1. The conditions noted are these: read-out: apparent Kd; compound concentrations: 100 nM and 1000 nM (sheet 'Samples'), CATDS: 0.39563035574495098; n = 1.
The mark [1] stands for this setting: compound concentrations:100 nM and 1000 nM (sheet 'Samples').

As to `CNc1nc(-c2ccc3c(N)n[nH]c3c2)cc(N2C[C@@H](C(=O)NC3CCCCC3)CC[C@H]2C)n1` [GSK2334470], the potency estimated from few doses with ADCK3 (setting [1]) was 1180 nM; with AKT2, 1570 nM; in the experiment with CDK17, 2130 nM; in the experiment with CIT, 1430 nM; in the experiment on DCTPP1, 1890 nM; with EPHA1, 845 nM. Also, the potency estimated from few doses is 1840 nM with EPHB6; 1360 nM in the experiment with ERBB3; 1440 nM in the experiment on ERN2; 2360 nM with IGF1R; 470 nM with JAK2; 1640 nM with MELK. Also, the potency estimated from few doses in the experiment with PDGFRB was 1950 nM; in the experiment on PYGL, 2020 nM; in the experiment with RIOK2 it was 2110 nM; in the experiment with TTN, 945 nM.
`Nc1ncc(-c2ccc3nccc(-c4ccncc4)c3c2)cc1S(=O)(=O)N1CCOCC1` [GSK1627798A]: the potency estimated from few doses in the experiment with ADCK3 (compound concentrations: 100 nM and 1000 nM (sheet 'Samples'), CATDS: 7.8381532556713998E-2) is 1520 nM; with PI4KA, 893 nM; in the experiment on PIK3CA, 11.1 nM; in the experiment on PIK3CB, 366 nM; in the experiment with PIK3CD (compound concentrations: 100 nM and 1000 nM (sheet 'Samples'), CATDS: 0.63403927390637105), 3.67 nM; with PIK3CG it was 258 nM. Besides, the potency estimated from few doses in the experiment on PRKDC is 627 nM; in the experiment with SRRT, 1900 nM; with TOP2B it was 1880 nM.
Consider `Cc1n[nH]c2ccc(-c3cc(OC[C@@H](N)Cc4ccccc4)cnc3-c3ccoc3)cc12.Cc1n[nH]c2ccc(-c3cc(OC[C@@H](N)Cc4ccccc4)cnc3-c3ccoc3)cc12.O=C(O)C(F)(F)F.O=C(O)C(F)(F)F` [GSK507358A], for which the potency estimated from few doses is 1140 nM in the experiment on ADCK1; 1120 nM in the experiment with CIT; 711 nM in the experiment with CSNK1D; 1160 nM in the experiment on CSNK1E; 890 nM with DJA1; 1500 nM with GAK. The potency estimated from few doses was 2080 nM in the experiment with IARS; 108 nM in the experiment with PIK3CD (setting [1]); 1740 nM in the experiment with PRKACB; 1510 nM in the experiment on PRKCD; 1580 nM in the experiment on PRKCQ; 690 nM in the experiment with PRKD2. Also, the potency estimated from few doses was 353 nM in the experiment with PRKD3 and 141 nM with TNIK.
With `CNC(=O)c1ccc(C)c(-n2c(C)cc(OCc3ccc(F)cc3F)c(Br)c2=O)c1` [PFE-PKIS_41], the potency estimated from few doses is 1260 nM with ADCK3 (setting [1]), 1490 nM in the experiment with ADRBK1, 34.7 nM in the experiment with MAPK11 and 23.3 nM in the experiment on MAPKAPK2.
For `Cc1ccc(C)c(NC(=O)NC2CCN(c3ccnc(Nc4ccc(F)cc4)n3)C2)c1` (stereo not shown) [GSK1379720A], the potency estimated from few doses in the experiment on ADCK3 (compound concentrations: 100 nM and 1000 nM (sheet 'Samples'), CATDS: 0.42611261301479197) was 388 nM; in the experiment with AKT3 it was 1130 nM; with CDK13, 1630 nM; in the experiment with NQO1, 1330 nM.
As to `FC(F)(F)c1ccc(-c2nn3ncccc3c2-c2ccnc(Nc3ccc(Cl)c(C(F)(F)F)c3)n2)cc1` [GW829350X], the potency estimated from few doses in the experiment on ADCK3 (compound concentrations: 100 nM and 1000 nM (sheet 'Samples'), CATDS: 0.67916876553854699) is 727 nM; with AKT1, 2350 nM.
